Target: RAC-gamma serine/threonine-protein kinase (Homo sapiens) (UniProt Q9Y243)
Details: at 0.1 µM

Sequence of RAC-gamma serine/threonine-protein kinase (Homo sapiens) (Q9Y243 whole entry): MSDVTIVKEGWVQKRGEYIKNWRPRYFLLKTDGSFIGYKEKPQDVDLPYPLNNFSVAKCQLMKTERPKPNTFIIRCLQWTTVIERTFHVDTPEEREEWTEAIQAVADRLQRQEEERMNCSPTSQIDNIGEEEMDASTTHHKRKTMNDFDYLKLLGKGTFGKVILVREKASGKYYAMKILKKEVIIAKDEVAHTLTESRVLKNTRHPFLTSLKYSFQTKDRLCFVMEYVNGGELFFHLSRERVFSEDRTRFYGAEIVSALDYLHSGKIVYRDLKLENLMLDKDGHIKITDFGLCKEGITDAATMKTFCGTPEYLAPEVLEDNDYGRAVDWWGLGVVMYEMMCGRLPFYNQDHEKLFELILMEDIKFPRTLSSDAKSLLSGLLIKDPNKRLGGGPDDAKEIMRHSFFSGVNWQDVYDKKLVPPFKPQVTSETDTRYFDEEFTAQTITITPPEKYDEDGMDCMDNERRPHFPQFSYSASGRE

SMILES | inhibition [%]
NC(=O)Cc1ccccc1Oc1nccc(-c2c(-c3ccc(F)cc3)ncn2C2CCNCC2)n1 | 0.15
NS(=O)(=O)c1ccc(Nc2cc(-c3ccc(O)c(F)c3)n[nH]2)cc1 | -3.06
Clc1ccc(CNc2nccc(-c3cnn4ncccc34)n2)cc1 | 2.1
COc1ccc2cc(-c3c(-c4ccncc4)nc(-c4ccc([S+](C)[O-])cc4C)n3C)ccc2c1 (centres undefined) | 0.09
NS(=O)(=O)c1ccc(N/N=C2\C(=O)Nc3ccc(-c4cnco4)cc32)cc1 | -3.1
O=C1Nc2ccccc2/C1=C/Nc1ccc(-n2cncn2)cc1 | 0.39
Fc1ccc(-c2ncn(C3CCNCC3)c2-c2ccnc(Oc3ccc(Oc4ccccc4)cc3)n2)cc1 | 2.28
COc1cc2ncn(-c3cc(OCc4ccccc4C(F)(F)F)c(C(C)=O)s3)c2cc1OC | 0.29
CN(C)CCOc1ccc(-c2cc(-c3ccc4c(c3)CCC4=NO)c(-c3ccncc3)o2)cc1 | -0.65
Cc1ccc(NC(=O)c2ccoc2)cc1-c1ccc(C(=O)NCC2CC2)cc1 | 0.72
O=C(Nc1n[nH]c2nc(-c3ccc(O)cc3)c(Br)cc12)C1CC1 | 3.32
COc1cc(N2CCN(C(C)C)CC2)ccc1Nc1nc(Nc2ccc(F)cc2C(=O)NC[C@@H](O)CO)c2cc[nH]c2n1 | -2.3
COc1ccc2cc(-c3c(-c4ccncc4)nc(-c4ccc(S(C)(=O)=O)cc4C)n3C)ccc2c1 | 2.8
CCN(CC)Cc1ccc(Nc2nccc(-c3cnn4ncccc34)n2)cc1 | -1.29
c1ccc(Oc2ccc(Nc3ncc(-c4ccccc4)o3)cc2)cc1 | -0.09
CCc1cccc(CC)c1/C=C/c1cncc(C(=O)NC)c1 | 2.25
NC(=O)c1cc(-c2ccc(F)cc2)cc(-c2ccncc2)c1N | 2.01

SMILES | inhibition [%]
COc1cc(Nc2ncc3c(C)nc(-c4cccc(Oc5ccccc5)c4)n3n2)cc(OC)c1OC | 1.02
C[C@@H](Oc1cc(-n2cnc3ccc(OC4CCN(C)CC4)cc32)sc1C(N)=O)c1ccccc1Cl | -2.91
CN(c1ccc(NC(=O)Nc2c(Cl)cccc2Cl)cc1)c1ccnc(Nc2cccc(CS(C)(=O)=O)c2)n1 | 3.21
Cc1ccc(C(=O)NC2CCC2)cc1-c1ccc(C(=O)NCC2CC2)cc1 | 2.92
COc1ccc2ncn(-c3cc(O[C@H](C)c4ccccc4Cl)c(C(N)=O)s3)c2c1 | -2.12
CCC(=O)Nc1ccc(C)c(-c2ccc(C(=O)NCC3CC3)cc2)c1 | 0.86
CCS(=O)(=O)c1ccc(OC)c(Nc2ncc(-c3ccccc3Cl)o2)c1 | 0.76
Fc1ccc(-c2c(-c3ccncc3)nc3n2CCS3)cc1 | -3.31
COC(=O)Nc1nc2ccc(Sc3ccc(NC(=O)Nc4cc(C(F)(F)F)ccc4F)cc3)cc2[nH]1 | 0.73
O=C(Nc1n[nH]c2cc(-c3cc(F)ccc3F)ccc12)C1CC1 | 1.03
CS(=O)(=O)CCNCc1cc(-c2cc3c(Nc4ccc(OCc5cccc(F)c5)c(Cl)c4)ncnc3s2)cs1 | 1.15
CCc1nccc2c1nc(-c1nonc1N)n2CC | 0.28
COc1cc(C)c(N(C)C(=O)CN(C)C)cc1Nc1nc(Nc2cccc(F)c2C(N)=O)c2cc[nH]c2n1 | -2.47
Nc1nccc(-c2c(-c3ccc(F)cc3)ncn2C2CCC(O)CC2)n1 (centres undefined) | -1.82
O=C1NC(=O)C(c2cccc(Cl)c2)=C1Nc1ccc(Cl)c(C(=O)O)c1 | 1.61
CN(C)CCCNc1nccc(-c2c(-c3ccc(F)cc3)nn3cc(C(F)(F)F)ccc23)n1 | -2.14
Fc1ccc(-c2nc3n(c2-c2ccncc2)CCS3)cc1 | -1.74
